In the library only some 2.3% were active in any assay of this set; here they are far more common.
beta cell repl: inducers of MIN6 beta-cell proliferation, primary screen, ATP luminescence, uHTS; MIN6 cells proliferation, ATPlite luminescence, 48 h; cells starved in 0.2% serum; 100% = growth in 10% serum; proliferation, % at 10 µM; 0.29% of 330,000 active; AID 2380, 2010;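 active means compounds whose signal lies at least 3.5 SD above the mean of all wells on their plate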
FAS TE block: FAS thioesterase domain inhibitors, primary screen, biochemical, fluorescence intensity, uHTS; 0.67% of 360,000 active; recombinant FAS-TE, OMFH fluorogenic substrate, fluorescence endpoint; AID 602261, 2012; Fatty acid synthase (Homo sapiens), P49327; inhibition, % at 15 µM;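 active means compounds whose normalised, plate-corrected inhibition of enzyme fluorescence in the single-dose primary screen is 50% or more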
Target sequence (P49327 whole entry, looked up, the tested form may be a part): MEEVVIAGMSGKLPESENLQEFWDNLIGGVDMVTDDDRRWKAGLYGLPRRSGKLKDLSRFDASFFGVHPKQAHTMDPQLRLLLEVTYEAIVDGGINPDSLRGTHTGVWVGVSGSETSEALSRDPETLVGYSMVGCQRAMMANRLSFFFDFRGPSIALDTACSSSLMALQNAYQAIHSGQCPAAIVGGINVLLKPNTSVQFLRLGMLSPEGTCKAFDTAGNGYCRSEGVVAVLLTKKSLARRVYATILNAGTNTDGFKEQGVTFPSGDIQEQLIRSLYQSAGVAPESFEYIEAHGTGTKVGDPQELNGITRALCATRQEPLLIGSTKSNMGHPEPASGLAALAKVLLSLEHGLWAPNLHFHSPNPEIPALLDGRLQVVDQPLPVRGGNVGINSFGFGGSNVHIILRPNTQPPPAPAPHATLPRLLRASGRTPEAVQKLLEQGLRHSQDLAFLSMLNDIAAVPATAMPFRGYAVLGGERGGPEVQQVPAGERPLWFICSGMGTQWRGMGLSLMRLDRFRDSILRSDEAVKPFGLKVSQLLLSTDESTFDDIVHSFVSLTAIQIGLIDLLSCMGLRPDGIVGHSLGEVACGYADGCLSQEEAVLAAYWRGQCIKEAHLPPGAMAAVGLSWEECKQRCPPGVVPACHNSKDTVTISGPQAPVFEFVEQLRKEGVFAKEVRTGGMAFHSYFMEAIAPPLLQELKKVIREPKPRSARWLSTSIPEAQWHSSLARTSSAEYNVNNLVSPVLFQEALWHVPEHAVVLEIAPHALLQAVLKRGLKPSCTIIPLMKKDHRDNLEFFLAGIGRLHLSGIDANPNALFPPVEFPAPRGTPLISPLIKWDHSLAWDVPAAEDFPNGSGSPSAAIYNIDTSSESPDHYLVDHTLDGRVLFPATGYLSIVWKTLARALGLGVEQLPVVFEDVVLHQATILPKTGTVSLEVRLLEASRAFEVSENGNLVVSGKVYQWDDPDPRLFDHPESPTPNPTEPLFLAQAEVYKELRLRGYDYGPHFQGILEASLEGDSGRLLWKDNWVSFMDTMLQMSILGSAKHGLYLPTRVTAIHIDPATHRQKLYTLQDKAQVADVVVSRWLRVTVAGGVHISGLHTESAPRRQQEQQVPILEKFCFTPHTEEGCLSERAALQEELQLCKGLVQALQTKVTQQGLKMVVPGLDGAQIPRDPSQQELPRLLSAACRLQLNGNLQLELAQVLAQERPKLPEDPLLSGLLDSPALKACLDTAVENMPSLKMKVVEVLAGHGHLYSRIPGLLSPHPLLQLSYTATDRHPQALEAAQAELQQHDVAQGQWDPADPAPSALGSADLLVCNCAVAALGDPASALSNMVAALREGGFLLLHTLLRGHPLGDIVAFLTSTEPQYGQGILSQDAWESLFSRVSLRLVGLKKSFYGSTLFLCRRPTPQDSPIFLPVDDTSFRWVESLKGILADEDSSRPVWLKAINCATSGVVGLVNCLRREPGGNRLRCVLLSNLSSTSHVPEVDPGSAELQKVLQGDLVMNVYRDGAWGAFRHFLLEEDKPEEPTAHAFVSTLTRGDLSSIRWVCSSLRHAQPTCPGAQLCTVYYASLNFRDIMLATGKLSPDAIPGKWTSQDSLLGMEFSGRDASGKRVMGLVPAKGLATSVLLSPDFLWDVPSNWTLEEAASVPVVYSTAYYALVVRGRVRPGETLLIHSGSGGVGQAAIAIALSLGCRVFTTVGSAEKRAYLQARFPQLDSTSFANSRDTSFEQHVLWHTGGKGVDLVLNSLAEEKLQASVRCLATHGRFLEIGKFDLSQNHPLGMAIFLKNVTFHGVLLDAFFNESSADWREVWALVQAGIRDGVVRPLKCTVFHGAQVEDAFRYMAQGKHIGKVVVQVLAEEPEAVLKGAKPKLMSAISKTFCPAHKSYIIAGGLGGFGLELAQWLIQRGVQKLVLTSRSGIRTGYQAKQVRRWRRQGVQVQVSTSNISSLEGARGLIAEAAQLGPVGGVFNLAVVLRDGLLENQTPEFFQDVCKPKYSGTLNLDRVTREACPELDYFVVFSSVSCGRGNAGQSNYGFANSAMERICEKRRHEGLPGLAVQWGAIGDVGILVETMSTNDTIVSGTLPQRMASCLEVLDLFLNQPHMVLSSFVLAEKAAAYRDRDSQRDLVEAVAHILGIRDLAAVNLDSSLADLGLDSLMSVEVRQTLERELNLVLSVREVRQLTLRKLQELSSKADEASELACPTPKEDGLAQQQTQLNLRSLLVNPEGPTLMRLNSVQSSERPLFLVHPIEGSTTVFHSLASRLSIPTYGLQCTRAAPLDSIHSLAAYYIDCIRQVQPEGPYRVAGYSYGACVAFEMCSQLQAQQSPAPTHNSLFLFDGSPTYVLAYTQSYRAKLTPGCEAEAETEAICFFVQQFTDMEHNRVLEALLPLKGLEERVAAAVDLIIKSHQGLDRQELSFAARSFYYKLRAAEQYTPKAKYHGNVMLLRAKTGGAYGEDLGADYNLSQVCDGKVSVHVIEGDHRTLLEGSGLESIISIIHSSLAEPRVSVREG
H9c2 TAG inh: inhibitors of triacylglycerol accumulation, primary screen, cell-based, uHTS, fluorescence, H9c2; H9c2 cells, Nile Red lipid (TAG) fluorescence; cells loaded with 200 µM oleic acid; inhibition, % at 12.5 µM; 0.66% of 230,000 active; AID 651582, 2012;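 active means pattern-corrected inhibition of lipid staining of at least 50% with the nuclear-stain viability signal not falling by more than 50%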
Calpain2 inh: inhibitors of pig calpain II, primary screen, biochemical, fluorogenic peptide substrate, 1536-well; purified calpain II, 30 min; inhibition, % at 16 µM; 0.37% of 220,000 active; AID 1236, 2008;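 active means inhibition above about 50%, limit read from the data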
aDG glyco up: activators of alpha-DG glycosylation, primary screen, uHTS, Pro5-aDG cells, AlphaScreen; alpha-DG glycosylation AlphaScreen (IIH6); 0% Pro5, 100% B10-LARGE cell signal; activation, % at 10 µM; 0.22% of 360,000 active; AID 624168, 2012;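 active means activation of at least 8% versus controls, or a plate z-score of at least 8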;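 further: Pro5 are CHO cells carrying HIG-tagged alpha-DG that lacks glycosylation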
H9c2 protect: cardioprotection against H2O2-induced cell death, primary screen, uHTS, H9c2 cells, ATPLite luminescence; protection from H2O2 cell death, % at 20 µM; 0.63% of 360,000 active; H9c2 cardiomyocytes, H2O2 injury protection, 2 h;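 active means compounds giving at least 50% protection of heart cells from peroxide-induced death in the single-dose screen, raw or plate-pattern-corrected value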
Large screens that a line does not name were inactive.

COc1c(Br)cc(/C=N/n2c(-c3ccccc3)n[nH]c2=S)c(O)c1Br	H9c2 protect 64 (no result: Calpain2 inh)
Cc1ccc(SCCC(=O)N2CCCC2)cc1	none (no result: H9c2 TAG inh)
C/C(=N/Nc1nc(C)cc(-c2ccccc2)n1)c1ccco1	none
Cn1c(CN2CCOCC2)nnc1SCC(=O)Nc1cc(Cl)ccc1Cl	none (no result: H9c2 TAG inh, Calpain2 inh)
Cc1ccc(C(=O)CC(=O)COc2ccc(Cl)cc2)cc1	H9c2 protect 72
O=C(/C=C/NNC(=O)c1ccccc1)c1ccc(Br)cc1	H9c2 protect 59
COc1cc(-n2c(=O)c3ccccc3n(Cc3cc(=O)n4ccccc4n3)c2=O)cc(OC)c1OC	H9c2 protect 57 (no result: H9c2 TAG inh)
O=C(COC(=O)Cc1cccs1)Nc1cc(S(=O)(=O)N2CCOCC2)ccc1Cl	none (no result: Calpain2 inh)
COc1ccccc1C=NN=C(NN=Cc1ccccc1OC)NN=Cc1ccccc1OC	H9c2 TAG inh 56 (no result: beta cell repl, Calpain2 inh)
Cc1cccc(-c2oc3ccc(-c4ccc5c(c4)OCO5)cc3c2/C=C/c2ccc(N)cc2)c1	aDG glyco up 8.1 (no result: Calpain2 inh)
O=C(OCc1cccc(C(F)(F)F)c1)c1cc(S(=O)(=O)N2CCOCC2)ccc1F	none (no result: Calpain2 inh)
Cc1cccc(C(O)c2ncc(-c3ccc(C(F)(F)F)cc3)[nH]2)c1C (centres undefined)	none (no result: beta cell repl, Calpain2 inh)
C=CC[C@@H](CC(=O)N[C@@H](CO)Cc1ccccc1)C(=O)NC[C@H](OC(=O)[C@@H](CC=C)Cc1ccc(F)cc1)c1ccccc1	none (no result: Calpain2 inh)
CC(C)(C)C(=O)NNc1nc(-c2ccccc2)c2cc(Br)ccc2n1	none (no result: H9c2 TAG inh)
CCOC(=O)C1CCN(S(=O)(=O)c2cc(Br)cc3c2N(C(=O)C2CC2)CC3)CC1	Calpain2 inh 61.4
Cc1c(O)ccc(/C=N/Nc2nc(-c3cccnc3)nc3ccccc23)c1O	H9c2 TAG inh 69
O=C(/C(=N/N=C/c1ccc(O)c(O)c1O)c1ccccc1)c1ccccc1	H9c2 protect 57.9 (no result: H9c2 TAG inh)
CCCOc1ccccc1C1CC(=O)NC2=C1C(=O)CCC2 (centres undefined)	none
O=C(N/N=C/c1cccc2nccnc12)c1ccncc1	H9c2 protect 65
COc1ccc(C2=Nc3ccccc3NC(=O)C2N(CCCn2ccnc2)C(=O)c2cccc(S(C)(=O)=O)c2)cc1 (centres undefined)	none (no result: beta cell repl, H9c2 TAG inh, Calpain2 inh)
CN1CCN(C2=C(Cl)C(=O)C(c3cnc(N4CCCCC4)s3)=C(Cl)C2=O)CC1	FAS TE block 60 (no result: H9c2 TAG inh)
N#Cc1ccc(C23CC4(C2)[C@H](CN(P(=O)(c2ccccc2)c2ccccc2)[C@@H]4c2ccccc2)C3c2ccc(Cl)nc2)cc1 (some centres undefined)	FAS TE block 72, H9c2 TAG inh 51
Cc1[nH]c2ccccc2c1/C=N/NC(=S)NCc1ccccc1	Calpain2 inh 64
COc1ccc(NC(=O)COC(=O)CCc2ccc(S(=O)(=O)N3CCOCC3)cc2)cc1Cl	none (no result: Calpain2 inh)
CN(c1cccc(NC(=O)c2ccc(Cl)c(S(=O)(=O)N3CCOCC3)c2)c1)S(C)(=O)=O	none (no result: Calpain2 inh)
COc1ccc(CCNC(=O)C(NC(=O)OCc2ccccc2)C(C)C)cc1OC (centres undefined)	none
CCCCN(Cc1ccco1)S(=O)(=O)c1csc(C(N)=O)c1	none (no result: H9c2 TAG inh, Calpain2 inh)
COc1ccc(-c2cn3cc(C)ccc3n2)cc1Br	aDG glyco up 94 (no result: H9c2 TAG inh)
O=C1NC2(CCCCC2)C(=O)N1c1ccccc1	none
COC(CNC(=O)c1cn(C)c2ccc(S(=O)(=O)N3CCOCC3)cc2c1=O)OC	none (no result: H9c2 TAG inh, Calpain2 inh)
Cc1[nH]c2ccccc2c1/C=N/NC(N)=S	none
CC(/C=C(\NC(=O)c1ccccc1)C(=O)N=Nc1c(O)[nH]c2ccc(C)cc12)=C\c1ccccc1	H9c2 protect 62
Oc1c(Cl)cc(Cl)cc1C=Nc1ccc2c(c1)OCCO2	H9c2 protect 72
CC(C)N(Cc1nc(-c2ccc(Cl)cc2)no1)C(=O)CCCN1C(=O)c2ccccc2C1=O	Calpain2 inh 65
COc1cccc(/C=N/NC(=O)C(C)n2nc(C)c([N+](=O)[O-])c2C)c1O (centres undefined)	none (no result: H9c2 TAG inh)
O=C(Nc1cccc(NC(=O)c2ccc([N+](=O)[O-])o2)c1)c1ccco1	H9c2 protect 57.1 (no result: H9c2 TAG inh, Calpain2 inh)
CCOC(=O)C1=C(C)NC2=C(C(=O)c3ccccc32)C1c1ccc([N+](=O)[O-])o1 (centres undefined)	H9c2 protect 61
